From PubChem BioAssay AID651658 (Broad Institute, 2012)
In all, about 340,000 compounds went through this assay and about 5,100 (1.5%) were called active.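 Rule for the calls: active = mean Tm shift, scaled 0 neutral to 100 positive control, at about 1.3% or above, every replicate too (limit read from the data); inconclusive = no clear call, values can overlap the other calls; inactive = the rest.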 What follows is part of a selection rich in actives, with near analogues and random picks from the rest.

target: Fibroblast growth factor 22 (Homo sapiens) (UniProt Q9HCT0); experiment: binders of human FGF22 protein, primary screen, FGF22 synaptogenesis inhibitor project, biophysical, thermal shift, single point (AID 651658); settings: recombinant FGF22 thermal shift, SYPRO orange fluorescence; at 9.99 µM; active compounds read high; percent of sucrose octasulfate shift, DMSO zero
Sequence (Q9HCT0 whole entry, looked up): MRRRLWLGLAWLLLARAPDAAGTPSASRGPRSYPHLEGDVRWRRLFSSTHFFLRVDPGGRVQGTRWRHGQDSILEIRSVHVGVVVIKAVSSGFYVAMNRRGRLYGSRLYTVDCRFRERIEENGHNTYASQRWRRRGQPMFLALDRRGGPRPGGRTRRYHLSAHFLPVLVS

SMILES	activity (Tm shift, normalised)
COc1ccc(S(=O)(=O)N(CC(=O)N/N=C/c2ccc(C(=O)O)cc2)Cc2ccccc2)cc1OC	-0.204% (inactive)
COc1ccccc1N(CC(=O)Nc1ccc(C(F)(F)F)cc1)S(C)(=O)=O	43.3% (active)
COc1ccccc1S(=O)(=O)N(C)C[C@H]1Oc2cc(C#CCC3CCCC3)ccc2S(=O)(=O)N([C@@H](C)CO)C[C@H]1C	0.195% (inactive)
N#C[C@@H]1[C@H](c2ccc(C#CC3CCCCC3)cc2)[C@@H](CO)N1S(=O)(=O)c1ccccc1	0.098% (inactive)
Clc1cc(-c2ccc(/C=N/n3cnnc3)o2)ccc1Br	43.6% (active)
CCN(CC(=O)Nc1ccc(Cl)c(S(=O)(=O)N(C)C)c1)Cc1nc2ccccc2c(=O)[nH]1	0.133% (inactive)
C[C@@H]1CCCCO[C@H](CN(C)S(=O)(=O)c2ccccc2)[C@@H](C)CN([C@@H](C)CO)C(=O)c2cc(NS(=O)(=O)c3ccccc3)ccc2O1	-0.644% (inactive)
O=C(c1cccc([N+](=O)[O-])c1)N1CCN(Cc2ccccc2)CC1	0.006% (inactive)
CCC(=O)Nc1ccc2c(c1)OC[C@H](C)N(C(=O)Cc1cccnc1)C[C@@H](C)[C@@H](OC)CN(C)C2=O	-0.218% (inactive)
CN(C)C(=O)C[C@@H]1CC[C@H]2[C@@H](COC[C@H](O)CN2C(=O)c2ccncc2)O1	-0.192% (inactive)
CCCC(=O)N1CC2(CCN(C(=O)C3CC3)CC2)c2c(n(C)c3cc(OC)ccc23)[C@H]1CO	0.143% (inactive)
CN(C)C(=O)c1ccc(NC(=O)COC(=O)c2cc3c(s2)CCCCC3)cc1	0.188% (inactive)
CO[C@@H]1CN(C)C(=O)c2ccc(NC(=O)NC(C)C)cc2OC[C@H](C)N(Cc2ccc(-c3ccccn3)cc2)C[C@H]1C	0.425% (inactive)
CC(C)NC(=O)N1CC2(C1)[C@H](c1ccccc1)[C@H](CO)N2C(=O)C1CCOCC1	-0.068% (inactive)
COc1ccc(-c2cc(C(=O)NC(Cc3c[nH]c4ccccc34)C(=O)O)c(C)o2)cc1OC (configuration not stated)	1.25% (inactive)
CCc1cc2cc(OC)ccc2nc1SCC(=O)Nc1cc(OC)c(OC)cc1C(=O)O	43.1% (active)
COc1cccc(S(=O)(=O)N2CC3(CCN(C)CC3)c3c(n(C)c4cc(OC)ccc34)[C@H]2CO)c1	0.01% (inactive)
CCn1c(C(C)C)n[nH]c1=S	43.3% (active)
COc1ccc(CCNC(=O)c2c(C)nn(-c3ccccc3)c2Cl)cc1	0.155% (inactive)
CCC(CC)NC(=O)/C=C/c1cccc([N+](=O)[O-])c1	-0.166% (inactive)
Cc1cc2ccccn2c1C(=O)c1cccc(F)c1	-0.141% (inactive)
COc1ccc(CN2CCN(C(=O)c3cc(C4CC4)nn3-c3ccccc3)CC2)cc1F	-0.038% (inactive)
CCCOc1ccc(NC(=O)CC2C(=O)N(C)C(=S)N2Cc2ccc3c(c2)OCO3)cc1 (configuration not stated)	2.52% (active)
C[C@@H]1CN([C@@H](C)CO)S(=O)(=O)c2ccc(C#CC3(O)CCCC3)cc2O[C@H]1CN(C)C(=O)c1ccncc1	-0.043% (inactive)

SMILES	activity (Tm shift, normalised)
CNC[C@H]1Oc2ccc(NC(=O)C3CCCCC3)cc2C(=O)N([C@H](C)CO)C[C@@H]1C	-0.27% (inactive)
C[C@H](CO)N1C[C@H](C)[C@H](CN(C)C(=O)C2CC2)OCc2ccccc2-c2ccccc2C1=O	0.103% (inactive)
COc1cc(C(=O)OCc2cc(=O)n3ccsc3n2)ccc1OC(C)C	0.144% (inactive)
CN1c2ccc(-c3ccc(F)cc3)cc2[C@@H]2[C@@H](CCN2C(=O)c2cccnc2)[C@H]1CO	-0.025% (inactive)
Cc1ccc2[nH]c(=O)c(CC(=O)O)c(-c3ccccc3)c2c1	-0.089% (inactive)
CCOc1ccc(CN2CCN(CCCc3ccccc3)C(CCO)C2)cc1 (configuration not stated)	-0.164% (inactive)
O=C(N[C@H]1CC[C@@H](CCNS(=O)(=O)c2ccc(F)cc2)O[C@@H]1CO)c1ccccn1	0.123% (inactive)
O=C(C[C@@H]1C[C@H]2c3cc(NC(=O)Nc4ccccc4F)ccc3O[C@H]2[C@@H](CO)O1)NC1CCCCC1	0.159% (inactive)
Cn1c(=O)n(C)c2cc(S(=O)(=O)Nc3ccc(F)cc3)ccc21	-0.198% (inactive)
N#C[C@@H]1[C@H](c2ccccc2)[C@H](CO)N1C(=O)CN1CCOCC1	0.041% (inactive)
CCOc1ccc(NC(=O)COc2ccc(C(=O)NC3CCCc4ccccc43)cc2OC)cc1 (configuration not stated)	0.171% (inactive)
O=C(NC[C@@H]1[C@@H](c2ccccc2)[C@H](CO)N1C(=O)Cc1cccnc1)C1CC1	-1.07% (inactive)
COc1cccc(C(=O)NNS(=O)(=O)c2ccc(F)cc2)c1	0.083% (inactive)
CN(c1ccc2nc3ccccc3c(=O)n2n1)C1CCCCC1	43.9% (active)
COc1ccc(CNC(=O)C2CCN(S(=O)(=O)c3ccc(SC)cc3)CC2)cc1	-0.235% (inactive)
Cn1cc(Cl)c(C(=O)NNC(=S)Nc2cccc(Cl)c2)n1	44.2% (active)
O=C(Nc1ccc(C(F)(F)F)cc1)N[C@@H]1CC[C@@H](CCNC(=O)c2ccccc2F)O[C@H]1CO	0.08% (inactive)
CN(C(=O)CSc1nnc(-c2ccc(C(C)(C)C)cc2)n1C)C1CCS(=O)(=O)C1 (configuration not stated)	0.442% (inactive)
CO[C@@H]1CN(C)C(=O)c2ccc(NS(C)(=O)=O)cc2OC[C@@H](C)N(C(=O)C2CCOCC2)C[C@@H]1C	-0.055% (inactive)
O=C(N/N=C/c1ccc([N+](=O)[O-])cc1)c1c[nH]c2ccccc12	1.58% (active)
COc1cccc(CNC(=O)c2n[nH]c3ccccc23)c1	0.239% (inactive)
CC=Cc1ccc2n(c1=O)C[C@H]1[C@H](CO)[C@@H](C(=O)NCc3ccncc3)N(Cc3cncnc3)[C@@H]21 (mixture of isomers)	-0.145% (inactive)
CCN1CCN(C(=O)CCN2C(=O)c3ccccc3C2=O)CC1	44.1% (active)
